This passage reports binding signal results from article PMC7862700, “An all-to-all approach to the identification of sequence-specific readers for epigenetic DNA modifications on cytosine”.

Common to all, as to experiment: DAPPL (digital affinity profiling via proximity ligation, sequencing); 10 mM Tris-HCl pH 7.5, 50 mM NaCl, 1 mM DTT, 4% glycerol, room temperature, 30 min; GST-TFs on glutathione beads, 16-mer random dsDNA library, 0.1% formaldehyde crosslink after washing; high values mean tight binding
One experiment addresses T1, FEV (Homo sapiens, UniProt Q99581 1-238).
T1 sequence: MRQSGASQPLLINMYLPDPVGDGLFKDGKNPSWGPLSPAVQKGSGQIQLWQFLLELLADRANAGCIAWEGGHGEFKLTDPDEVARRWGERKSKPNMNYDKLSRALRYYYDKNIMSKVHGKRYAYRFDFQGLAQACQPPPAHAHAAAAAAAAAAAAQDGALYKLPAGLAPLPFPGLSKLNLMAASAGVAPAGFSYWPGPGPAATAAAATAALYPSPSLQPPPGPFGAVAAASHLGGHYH
Conditions: protein: recombinant; tags: N-terminal GST; dsDNA, one strand shown. The method, boiled down:
(§1)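 Each value of binding signal is a hexamer's read frequency for a factor divided by the same hexamer's frequency in the tag-only sample. Barcoded, bead-captured GST fusions of human transcription factors made in yeast were pooled with that sample and incubated with 200 nmole of a random double-stranded 16-mer DNA library in Tris/NaCl/DTT/glycerol buffer at room temperature for 30 min. Washing, 0.1% formaldehyde crosslinking, proximity ligation, PCR and Illumina NextSeq500 sequencing followed.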

The target of another experiment is ETV5 (Homo sapiens, UniProt P41161 1-510). Conditions: protein: recombinant; tags: N-terminal GST; dsDNA, one strand shown. The method, boiled down:
as §1

The next experiment has as its target HSF1 (Homo sapiens, UniProt Q00613 1-529). Conditions: protein: recombinant; tags: N-terminal GST; chain copies: 3; dsDNA, one strand shown. Summed up: as §1
The next experiment deals with T2, SPIC (Homo sapiens, UniProt Q8N5J4 1-248).
T2 sequence: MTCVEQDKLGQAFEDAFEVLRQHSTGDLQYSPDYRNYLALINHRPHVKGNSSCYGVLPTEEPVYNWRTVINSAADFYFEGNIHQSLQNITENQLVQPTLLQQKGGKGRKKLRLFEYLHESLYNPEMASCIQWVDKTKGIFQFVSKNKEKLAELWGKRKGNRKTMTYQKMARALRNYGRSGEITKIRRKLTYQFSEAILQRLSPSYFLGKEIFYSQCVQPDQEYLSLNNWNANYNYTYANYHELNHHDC
The conditions noted are these: protein: recombinant; tags: N-terminal GST; dsDNA, one strand shown. Summed up:
as §1

The next experiment deals with ELF4 (Homo sapiens, UniProt Q99607 1-663). Conditions: protein: recombinant; tags: N-terminal GST; dsDNA, one strand shown. The method, boiled down: as §1
The target of a further experiment is T3, ELK4 (Homo sapiens, UniProt P28324-2 1-405).
T3 sequence: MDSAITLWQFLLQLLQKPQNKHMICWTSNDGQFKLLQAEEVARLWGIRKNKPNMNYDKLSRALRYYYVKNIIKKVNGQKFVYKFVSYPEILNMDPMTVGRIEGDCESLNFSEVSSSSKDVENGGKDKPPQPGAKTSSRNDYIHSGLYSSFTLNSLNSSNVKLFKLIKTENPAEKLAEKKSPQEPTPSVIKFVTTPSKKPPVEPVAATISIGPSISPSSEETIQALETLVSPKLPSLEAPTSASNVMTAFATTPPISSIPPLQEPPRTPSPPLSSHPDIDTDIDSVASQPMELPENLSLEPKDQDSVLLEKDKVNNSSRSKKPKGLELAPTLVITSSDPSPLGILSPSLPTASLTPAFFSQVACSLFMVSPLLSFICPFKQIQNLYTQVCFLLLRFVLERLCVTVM
The conditions noted are these: protein: recombinant; tags: N-terminal GST; dsDNA, one strand shown. The method, boiled down: as §1

The target in a further experiment is T4, ETV2 (Homo sapiens, UniProt O00321 1-342).
T4 sequence: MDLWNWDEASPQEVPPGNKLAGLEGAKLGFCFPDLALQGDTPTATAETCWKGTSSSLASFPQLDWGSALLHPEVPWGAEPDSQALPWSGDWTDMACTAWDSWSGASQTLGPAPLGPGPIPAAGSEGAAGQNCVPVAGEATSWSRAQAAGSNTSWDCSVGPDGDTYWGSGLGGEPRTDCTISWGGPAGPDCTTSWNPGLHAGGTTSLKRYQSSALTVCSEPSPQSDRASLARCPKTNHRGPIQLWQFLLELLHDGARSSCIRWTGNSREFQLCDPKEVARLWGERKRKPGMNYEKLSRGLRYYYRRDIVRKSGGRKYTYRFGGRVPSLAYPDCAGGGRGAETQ
The conditions noted are these: protein: recombinant; tags: N-terminal GST; dsDNA, one strand shown. The method, boiled down:
as §1

The target in another experiment is T5, ELF3 (Homo sapiens, UniProt P78545 1-371).
T5 sequence: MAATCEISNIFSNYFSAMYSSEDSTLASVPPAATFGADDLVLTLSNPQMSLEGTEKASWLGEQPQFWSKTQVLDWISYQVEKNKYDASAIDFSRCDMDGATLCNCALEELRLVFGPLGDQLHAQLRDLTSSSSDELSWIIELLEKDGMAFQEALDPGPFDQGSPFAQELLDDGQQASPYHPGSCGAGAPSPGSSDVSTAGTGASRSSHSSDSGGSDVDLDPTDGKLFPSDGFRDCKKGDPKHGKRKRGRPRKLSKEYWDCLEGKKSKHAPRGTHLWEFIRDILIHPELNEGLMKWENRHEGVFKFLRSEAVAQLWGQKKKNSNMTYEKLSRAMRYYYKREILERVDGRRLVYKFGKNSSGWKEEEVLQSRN
Conditions: protein: recombinant; tags: N-terminal GST; dsDNA, one strand shown. Summed up: as §1

A further experiment addresses CRX (Homo sapiens, UniProt O43186 1-299). Conditions: protein: recombinant; tags: N-terminal GST; dsDNA, one strand shown. The method, boiled down: as §1
A further experiment deals with ETV1 (Homo sapiens, UniProt P50549 1-477). Conditions: protein: recombinant; tags: N-terminal GST; dsDNA, one strand shown. Summed up:
as §1

In a further experiment the target is T6, ERF (Homo sapiens, UniProt P50548 1-548).
T6 sequence: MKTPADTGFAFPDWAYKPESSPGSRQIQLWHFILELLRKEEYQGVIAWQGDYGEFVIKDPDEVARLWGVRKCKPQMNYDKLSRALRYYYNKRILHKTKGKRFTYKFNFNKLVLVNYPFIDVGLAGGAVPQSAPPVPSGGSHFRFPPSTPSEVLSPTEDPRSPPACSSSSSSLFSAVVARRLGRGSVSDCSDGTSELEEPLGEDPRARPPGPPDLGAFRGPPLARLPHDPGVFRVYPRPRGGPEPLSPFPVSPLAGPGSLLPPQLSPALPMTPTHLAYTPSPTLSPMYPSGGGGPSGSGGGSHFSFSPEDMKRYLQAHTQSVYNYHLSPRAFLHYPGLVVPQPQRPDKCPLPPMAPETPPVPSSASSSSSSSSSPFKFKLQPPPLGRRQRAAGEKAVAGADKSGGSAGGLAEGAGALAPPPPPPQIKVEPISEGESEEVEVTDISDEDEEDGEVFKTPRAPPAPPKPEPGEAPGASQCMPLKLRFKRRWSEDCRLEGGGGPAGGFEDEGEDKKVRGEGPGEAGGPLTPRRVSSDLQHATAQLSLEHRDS
Conditions: protein: recombinant; tags: N-terminal GST; dsDNA, one strand shown. The method, boiled down: as §1

The next experiment addresses T7, ETV3L (Homo sapiens, UniProt Q6ZN32 1-361).
T7 sequence: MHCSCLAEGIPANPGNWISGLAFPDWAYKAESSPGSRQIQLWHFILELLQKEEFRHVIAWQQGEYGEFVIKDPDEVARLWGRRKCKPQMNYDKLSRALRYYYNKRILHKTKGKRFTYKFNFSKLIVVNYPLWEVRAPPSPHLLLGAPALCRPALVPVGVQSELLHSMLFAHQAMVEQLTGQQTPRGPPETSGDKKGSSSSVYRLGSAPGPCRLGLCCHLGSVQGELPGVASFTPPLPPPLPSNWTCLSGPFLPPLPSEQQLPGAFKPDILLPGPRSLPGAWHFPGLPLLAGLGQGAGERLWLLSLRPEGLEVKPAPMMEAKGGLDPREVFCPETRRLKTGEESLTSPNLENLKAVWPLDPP
The conditions noted are these: protein: recombinant; tags: N-terminal GST; dsDNA, one strand shown. The method, boiled down:
as §1

The next experiment addresses T8, ETS2 (Homo sapiens, UniProt P15036 1-469).
T8 sequence: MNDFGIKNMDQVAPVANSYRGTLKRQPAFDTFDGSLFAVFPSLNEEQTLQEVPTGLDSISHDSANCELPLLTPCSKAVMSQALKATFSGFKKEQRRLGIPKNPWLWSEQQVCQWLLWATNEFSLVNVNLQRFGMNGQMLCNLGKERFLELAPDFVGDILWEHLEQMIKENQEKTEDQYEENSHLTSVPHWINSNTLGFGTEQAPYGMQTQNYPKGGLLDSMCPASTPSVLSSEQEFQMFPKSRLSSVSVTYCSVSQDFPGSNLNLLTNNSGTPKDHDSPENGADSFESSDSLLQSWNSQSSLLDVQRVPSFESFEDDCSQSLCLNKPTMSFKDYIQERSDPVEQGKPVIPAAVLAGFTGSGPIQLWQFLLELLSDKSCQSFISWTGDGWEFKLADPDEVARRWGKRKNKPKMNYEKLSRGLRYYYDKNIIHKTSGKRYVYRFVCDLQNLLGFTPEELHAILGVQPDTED
Conditions: protein: recombinant; tags: N-terminal GST; dsDNA, one strand shown. Summed up:
as §1

Another experiment addresses T9, SPDEF (Homo sapiens, UniProt O95238 1-335).
T9 sequence: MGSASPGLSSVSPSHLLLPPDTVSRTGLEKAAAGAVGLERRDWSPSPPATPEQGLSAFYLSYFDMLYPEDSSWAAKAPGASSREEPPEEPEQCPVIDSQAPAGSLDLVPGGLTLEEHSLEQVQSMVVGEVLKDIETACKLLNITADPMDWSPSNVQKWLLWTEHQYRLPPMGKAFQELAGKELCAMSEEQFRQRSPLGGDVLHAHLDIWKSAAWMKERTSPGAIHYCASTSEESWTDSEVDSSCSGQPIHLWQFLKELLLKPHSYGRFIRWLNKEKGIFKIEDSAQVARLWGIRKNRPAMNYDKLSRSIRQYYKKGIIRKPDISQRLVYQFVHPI
The conditions noted are these: protein: recombinant; tags: N-terminal GST; dsDNA, one strand shown. Summed up: as §1

In the next experiment the target is T10, ETV7 (Homo sapiens, UniProt Q9Y603 1-341).
T10 sequence: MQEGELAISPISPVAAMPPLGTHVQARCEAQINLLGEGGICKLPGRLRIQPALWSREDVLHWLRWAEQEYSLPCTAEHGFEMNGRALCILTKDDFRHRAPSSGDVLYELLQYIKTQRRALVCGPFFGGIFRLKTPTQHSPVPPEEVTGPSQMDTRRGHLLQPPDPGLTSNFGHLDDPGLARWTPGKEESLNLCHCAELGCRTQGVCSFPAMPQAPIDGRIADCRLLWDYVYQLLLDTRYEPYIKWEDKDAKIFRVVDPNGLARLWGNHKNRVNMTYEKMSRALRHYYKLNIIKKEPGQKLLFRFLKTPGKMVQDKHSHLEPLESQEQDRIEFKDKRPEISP
Conditions: protein: recombinant; tags: N-terminal GST; dsDNA, one strand shown. The method, boiled down: as §1

The target of a further experiment is T11, ELF5 (Homo sapiens, UniProt Q9UKW6-2 1-255).
T11 sequence: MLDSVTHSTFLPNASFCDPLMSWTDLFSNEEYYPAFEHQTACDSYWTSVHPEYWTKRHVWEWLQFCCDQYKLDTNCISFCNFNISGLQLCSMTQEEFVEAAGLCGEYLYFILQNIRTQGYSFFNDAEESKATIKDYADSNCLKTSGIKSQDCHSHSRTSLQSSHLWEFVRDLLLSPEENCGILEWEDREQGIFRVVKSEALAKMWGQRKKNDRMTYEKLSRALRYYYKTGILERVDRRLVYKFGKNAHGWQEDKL
Conditions: protein: recombinant; tags: N-terminal GST; dsDNA, one strand shown. The method, boiled down:
as §1

Another experiment addresses T12, ETV3 (Homo sapiens, UniProt P41162-2 1-143).
T12 sequence: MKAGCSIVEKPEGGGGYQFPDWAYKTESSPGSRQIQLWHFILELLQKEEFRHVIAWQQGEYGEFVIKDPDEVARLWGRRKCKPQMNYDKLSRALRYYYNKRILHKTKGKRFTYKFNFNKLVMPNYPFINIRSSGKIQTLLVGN
The conditions noted are these: protein: recombinant; tags: N-terminal GST; dsDNA, one strand shown. Summed up:
as §1

In a further experiment the target is ETV6 (Homo sapiens, UniProt P41212 1-452). The conditions noted are these: protein: recombinant; tags: N-terminal GST; dsDNA, one strand shown. Summed up:
as §1

Chain of CRX (O43186 whole entry): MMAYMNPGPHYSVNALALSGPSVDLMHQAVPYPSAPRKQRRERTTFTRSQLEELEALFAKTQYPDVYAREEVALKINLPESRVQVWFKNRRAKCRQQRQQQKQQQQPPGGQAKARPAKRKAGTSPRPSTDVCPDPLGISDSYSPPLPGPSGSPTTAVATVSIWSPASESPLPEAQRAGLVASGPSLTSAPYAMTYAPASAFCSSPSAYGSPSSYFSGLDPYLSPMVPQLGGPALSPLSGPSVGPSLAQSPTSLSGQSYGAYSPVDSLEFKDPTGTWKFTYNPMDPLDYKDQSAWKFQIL
Chain of ETV6 (P41212 whole entry): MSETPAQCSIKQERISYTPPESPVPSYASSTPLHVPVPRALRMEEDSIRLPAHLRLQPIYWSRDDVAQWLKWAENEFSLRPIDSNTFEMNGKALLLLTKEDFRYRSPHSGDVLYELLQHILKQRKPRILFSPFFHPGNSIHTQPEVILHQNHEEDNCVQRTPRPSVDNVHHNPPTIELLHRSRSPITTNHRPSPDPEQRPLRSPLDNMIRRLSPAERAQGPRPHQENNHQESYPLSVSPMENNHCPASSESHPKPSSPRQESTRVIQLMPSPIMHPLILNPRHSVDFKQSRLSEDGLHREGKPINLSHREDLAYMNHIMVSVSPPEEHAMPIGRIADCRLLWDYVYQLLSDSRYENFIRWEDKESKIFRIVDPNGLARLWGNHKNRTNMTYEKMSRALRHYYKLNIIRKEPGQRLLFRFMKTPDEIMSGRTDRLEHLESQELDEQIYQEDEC
Chain of ELF4 (Q99607 whole entry): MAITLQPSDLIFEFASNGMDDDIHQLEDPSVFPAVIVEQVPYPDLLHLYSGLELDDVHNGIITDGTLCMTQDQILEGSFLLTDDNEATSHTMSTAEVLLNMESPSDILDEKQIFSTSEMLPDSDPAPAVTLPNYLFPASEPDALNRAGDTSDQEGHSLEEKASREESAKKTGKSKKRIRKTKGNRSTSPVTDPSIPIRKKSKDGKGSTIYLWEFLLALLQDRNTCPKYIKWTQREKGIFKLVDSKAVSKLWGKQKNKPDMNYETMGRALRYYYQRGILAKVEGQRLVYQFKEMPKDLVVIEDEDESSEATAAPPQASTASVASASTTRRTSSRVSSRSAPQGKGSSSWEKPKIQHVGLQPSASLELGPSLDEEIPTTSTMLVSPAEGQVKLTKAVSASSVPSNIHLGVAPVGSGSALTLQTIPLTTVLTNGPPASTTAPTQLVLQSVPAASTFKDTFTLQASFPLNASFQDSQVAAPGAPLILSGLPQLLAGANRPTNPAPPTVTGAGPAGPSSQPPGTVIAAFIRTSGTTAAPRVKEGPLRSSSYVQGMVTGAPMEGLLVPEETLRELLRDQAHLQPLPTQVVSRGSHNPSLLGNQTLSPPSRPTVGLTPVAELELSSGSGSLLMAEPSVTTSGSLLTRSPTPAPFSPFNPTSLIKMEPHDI
Chain of HSF1 (Q00613 whole entry): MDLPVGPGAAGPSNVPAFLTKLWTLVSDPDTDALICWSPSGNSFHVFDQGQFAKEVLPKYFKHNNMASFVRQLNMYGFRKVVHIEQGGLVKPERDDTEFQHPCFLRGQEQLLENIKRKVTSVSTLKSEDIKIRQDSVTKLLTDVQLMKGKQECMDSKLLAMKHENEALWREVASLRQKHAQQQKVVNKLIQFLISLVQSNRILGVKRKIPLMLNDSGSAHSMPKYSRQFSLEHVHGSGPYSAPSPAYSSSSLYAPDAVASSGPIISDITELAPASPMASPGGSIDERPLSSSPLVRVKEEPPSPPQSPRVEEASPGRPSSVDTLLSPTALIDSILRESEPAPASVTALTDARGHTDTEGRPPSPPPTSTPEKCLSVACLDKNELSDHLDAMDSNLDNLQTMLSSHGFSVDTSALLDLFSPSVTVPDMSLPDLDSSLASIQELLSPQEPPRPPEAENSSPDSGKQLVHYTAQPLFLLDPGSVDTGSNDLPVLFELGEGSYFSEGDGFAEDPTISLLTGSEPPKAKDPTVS
Chain of ETV1 (P50549 whole entry): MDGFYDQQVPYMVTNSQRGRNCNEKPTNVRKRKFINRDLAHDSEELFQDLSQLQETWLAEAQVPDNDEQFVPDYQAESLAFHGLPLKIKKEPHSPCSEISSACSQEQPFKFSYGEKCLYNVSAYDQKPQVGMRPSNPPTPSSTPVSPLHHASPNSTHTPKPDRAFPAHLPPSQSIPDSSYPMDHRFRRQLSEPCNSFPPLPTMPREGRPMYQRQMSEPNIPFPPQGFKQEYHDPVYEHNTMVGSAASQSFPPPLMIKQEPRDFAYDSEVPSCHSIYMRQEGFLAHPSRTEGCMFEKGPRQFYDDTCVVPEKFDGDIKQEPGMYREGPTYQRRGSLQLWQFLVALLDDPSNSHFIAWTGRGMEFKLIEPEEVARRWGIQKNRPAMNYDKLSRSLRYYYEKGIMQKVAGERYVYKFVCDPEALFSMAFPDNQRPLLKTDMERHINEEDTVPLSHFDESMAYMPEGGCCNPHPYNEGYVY
Chain of ETV5 (P41161 whole entry): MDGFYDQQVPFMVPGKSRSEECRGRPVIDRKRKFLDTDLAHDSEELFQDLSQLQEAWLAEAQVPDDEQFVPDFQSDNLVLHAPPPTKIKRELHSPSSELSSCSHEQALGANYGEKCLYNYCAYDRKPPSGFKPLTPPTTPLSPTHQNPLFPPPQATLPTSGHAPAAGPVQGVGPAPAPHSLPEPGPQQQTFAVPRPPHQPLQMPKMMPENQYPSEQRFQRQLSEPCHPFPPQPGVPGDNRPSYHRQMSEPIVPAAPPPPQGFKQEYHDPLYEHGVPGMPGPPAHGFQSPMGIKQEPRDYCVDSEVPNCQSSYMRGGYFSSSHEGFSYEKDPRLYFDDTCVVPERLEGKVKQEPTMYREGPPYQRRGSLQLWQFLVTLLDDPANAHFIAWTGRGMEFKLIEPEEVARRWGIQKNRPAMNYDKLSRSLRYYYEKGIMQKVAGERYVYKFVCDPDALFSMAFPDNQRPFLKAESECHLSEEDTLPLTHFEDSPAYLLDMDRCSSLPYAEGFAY

Consider CTGAAC, for which the binding signal with FEV was 1.35 fold enrichment (6-mer frequency, TF over GST control); in the experiment with ETV5, 1.41 fold enrichment (6-mer frequency, TF over GST control); with HSF1 it was 1.33 fold enrichment (6-mer frequency, TF over GST control); with SPIC, 1.31 fold enrichment (6-mer frequency, TF over GST control); with ELF4, 1.3 fold enrichment (6-mer frequency, TF over GST control); with ELK4, 1.44 fold enrichment (6-mer frequency, TF over GST control). In addition, the binding signal in the experiment with ETV2 was 1.35 fold enrichment (6-mer frequency, TF over GST control); with ELF3, 1.44 fold enrichment (6-mer frequency, TF over GST control); with CRX, 1.23 fold enrichment (6-mer frequency, TF over GST control); in the experiment with ETV1, 1.43 fold enrichment (6-mer frequency, TF over GST control); with ERF it was 1.33 fold enrichment (6-mer frequency, TF over GST control); in the experiment with ETV3L, 1.3 fold enrichment (6-mer frequency, TF over GST control). The binding signal is 1.32 fold enrichment (6-mer frequency, TF over GST control) with ETS2; 1.47 fold enrichment (6-mer frequency, TF over GST control) with SPDEF; 1.21 fold enrichment (6-mer frequency, TF over GST control) with ETV7; 1.41 fold enrichment (6-mer frequency, TF over GST control) with ELF5; 1.47 fold enrichment (6-mer frequency, TF over GST control) with ETV3; 1.29 fold enrichment (6-mer frequency, TF over GST control) with ETV6.
